Assay results reported in PubChem BioAssay (EPA / NIEHS).
Results filed as inconclusive are left out. Active and inactive are the calls of the source. The calls were made as follows: active = hit-call score of the fitted dose curve at least 0.9, where 1 is the maximum; inconclusive = response in the unintended direction; inactive = score below 0.9.

target: Retinoic acid receptor RXR-alpha (Homo sapiens) (UniProt P19793); assay: ATG_RXRa_TRANS: Attagene TRANS-FACTORIAL HepG2 Assay for human Retinoid X Receptor alpha (RXRa) (AID 2283012)
Sequence (P19793 whole entry, looked up): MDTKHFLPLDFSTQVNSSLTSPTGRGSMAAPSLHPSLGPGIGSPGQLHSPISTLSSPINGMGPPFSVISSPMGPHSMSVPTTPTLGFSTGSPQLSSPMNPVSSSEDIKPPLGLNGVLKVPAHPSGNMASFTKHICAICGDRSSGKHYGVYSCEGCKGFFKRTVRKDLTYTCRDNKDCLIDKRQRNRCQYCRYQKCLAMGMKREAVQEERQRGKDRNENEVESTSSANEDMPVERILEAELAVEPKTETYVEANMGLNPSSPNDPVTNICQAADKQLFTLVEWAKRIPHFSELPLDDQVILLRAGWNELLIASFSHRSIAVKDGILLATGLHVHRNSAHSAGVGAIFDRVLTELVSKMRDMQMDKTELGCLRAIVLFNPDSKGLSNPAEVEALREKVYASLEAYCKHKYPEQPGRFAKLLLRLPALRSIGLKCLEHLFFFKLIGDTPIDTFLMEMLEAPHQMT
Experimental: ATG_TRANS is a cell-based, multiplexed-readout assay that uses HepG2, a human liver cell line, with measurements taken at 24 hours after chemical dosing in a 24-well plate.ATG_RXRa_TRANS is one of 30 assay component(s) measured or calculated from the ATG_TRANS assay. It is designed to make measurements of mRNA induction, a form of inducible reporter, as detected with fluorescence intensity signals by Reverse transcription polymerase chain reaction (RT-PCR) and Capillary electrophoresis technology.Data from the assay component ATG_RXRa_TRANS was analyzed into 1 assay endpoint. This assay endpoint, ATG_RXRa_TRANS, was analyzed in the positive analysis fitting direction relative to DMSO as the negative control and baseline of activity. Using a type of inducible reporter, measures of mRNA for gain-of-signal activity can be used to understand the reporter gene at the transcription factor-level as they relate to the gene RXRA. Furthermore, this assay endpoint can be referred to as a primary readout, because this assay has produced multiple assay endpoints where this one serves a reporter gene function. To generalize the intended target to other relatable targets, this assay endpoint is annotated to the nuclear receptor intended target family, where the subfamily is non-steroidal.
Human liver HepG2 cells are transiently transfected with multiple reporter transcription units (MRTUs) in 6-well plates using FuGene 6 reagent (Roche; 3 ml FuGene/1 mg DNA). The MRTU constructs are regulated by a cis-regulating element (promoter). […] A major difference between the CIS and TRANS system is that in CIS activities of endogenous TFs are measured, whereas the TRANS assay evaluates changes in activities of exogenous, chimeric NR-Gal4 proteins. […] At the end of 24 hour incubation, total RNA was isolated using TriZol reagent (Invitrogen). The isolated RNA is then reverse-transcribed using oligo(dT) primer and Mo-MLV reverse transcriptase (Invitrogen) with DNAse I (Ambion) treatment for 30 min. The one-tenth of the produced cDNA was amplified by PCR using Taq DNA polymerase (Invitrogen) and two reporter sequence-specific primers. The PCR products were fluorescently labeled by primer extension with 6-arboxyfluorescein (6-FAM) 5'-labeled reporter sequence-specific primer (2 min at 95 C, 20 s at 68 C and 10 min at 72 C) and these products were digested with 5U of HpaI (New England Biolabs) for 2h at 37 C. The fragments were purified using Qiaquick PCR columns (Qiagen), analyzed on an ABI 3130xL genetic analyzer (Applied Biosystems) with peak positions identified by using a set of X-rhodamine (ROX)-labeled MapMarker1000 molecular weight standards (BioVentures). The raw capillary electrophoresis data was processed using Attagraph software (Attagene).

SMILES	outcome	AC50
CN(C)CCCN1c2ccccc2CCc2ccc(Cl)cc21	inactive	–
CCCC(=O)OC/C=C(\C)CCC=C(C)C	inactive	–
CC(C)n1c(/C=C/[C@@H](O)C[C@@H](O)CC(=O)O)c(-c2ccc(F)cc2)c2ccccc21	inactive	–
CC(C)(Oc1ccc(Cl)cc1)C(=O)O	inactive	–
CCCCCCC(O)CCCCCCCCCCC(=O)OC (stereo not given)	inactive	–
Nc1ccc(S(=O)(=O)Nc2cnc3ccccc3n2)cc1	inactive	–
CC=CC(=O)O	inactive	–
c1ccc(CNc2ncnc3nc[nH]c23)cc1	inactive	–
CC/C=C\CCCCCO	inactive	–
Cc1ccnc(N)c1	inactive	–
F[B-](F)(F)F	inactive	–
COC(=O)c1ccccc1	inactive	–
CCCCCCC1CCCC(=O)O1 (stereo not given)	inactive	–
CCO[Si](OCC)(OCC)c1ccccc1	inactive	–
C1=CCC=C1	inactive	–
CCCCCC[C@@H](O)C/C=C\CCCCCCCC(=O)O	inactive	–
C=C(C)C(=O)OCC1CCCO1 (stereo not given)	inactive	–
Cc1cc2nc3c(=O)[nH]c(=O)nc-3n(C[C@H](O)[C@H](O)[C@H](O)CO)c2cc1C	inactive	–
Oc1ccc(Cl)cc1C1CCCC1	–	17.6 µM (active)
C=C(C)C(=O)OCCCCCC	inactive	–

SMILES	outcome	AC50
CC1=C(CC=O)C(C)(C)CCC1	inactive	–
CN(C)Cc1cc(C(C)(C)C)c(O)c(C(C)(C)C)c1	–	22.9 µM (active)
CC/C=C\CCO	inactive	–
c1cc(N(CC2CO2)CC2CO2)ccc1Cc1ccc(N(CC2CO2)CC2CO2)cc1 (stereo not given)	inactive	–
CCCCn1cc[n+](C)c1	inactive	–
CCCC[N+]1(C)CCCC1	inactive	–
CCC(C)NC(N)=O (stereo not given)	inactive	–
CCC(C)C1N=C(C)C(C)S1 (stereo not given)	inactive	–
CCCCCCC1CCC(=O)O1 (stereo not given)	inactive	–
CC(C)=CCOC(=O)c1ccccc1	inactive	–
CC1=CCCC(C)(C)C12CCC(C)O2 (stereo not given)	inactive	–
O=C(OCc1ccccc1)c1ccccc1	inactive	–
CCCc1c(OCCCCc2nn[nH]n2)ccc(C(C)=O)c1O	inactive	–
C=CN1CCCCCC1=O	inactive	–
Clc1ccc(Sc2cc(Cl)c(Cl)cc2Cl)cc1	inactive	–
Sc1nc2ccccc2s1	inactive	–
CN1CCCC1	inactive	–
CCCCCCCCCCCCCC	inactive	–
O=C(O)Cc1c[nH]c2ccccc12	inactive	–
CN(C)c1ccc(C(c2ccccc2)c2ccc(N(C)C)cc2)cc1	inactive	–
